This is an account of results in PubChem BioAssay.

Assay [1] has as its system XIP peptide (Xip251-270) binding. Put plainly: XIP fragment 251-270 binding compounds – biochemical, small-molecule microarray, fluorescence 635/667 nm, 0.1 µg/mL protein, primary screen (AID 1182). The settings on record: fluorescent protein binding, 635 nm, higher = more signal, called active from +8 up or from −8 down.
Assay [2] concerns XIP peptide (Xip251-270). Put plainly: compounds binding XIP fragment 251-270 – biochemical, small-molecule microarray, fluorescence 635/667 nm, 0.5 µg/mL protein, primary screen (AID 1183). The conditions noted are these: fluorescence 635 nm, higher = more signal.
Assay [3] is described as follows: blood-stage malaria parasite viability loss – strain 3D7, DAPI fluorescence, 100 nL, primary screen (AID 1184).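 Also: parasites grown inside human red blood cells in medium with human serum.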 The conditions noted are these: P. falciparum 3D7 growth, 3 d, higher = more signal.
The target in assay [4] is Homeobox protein Hox-A13 (Mus musculus) (UniProt Q62424). Put plainly: disruptors of Hoxa13 oligonucleotide interaction – biochemical, fluorescence polarization, labeled oligonucleotide, primary screen (AID 1185). The settings on record: Hoxa13:DNA binding, 15 min, higher = more signal, called active from +8 up or from −8 down.
The nature of assay [5]: blockers of DNA damage checkpoint Chk1 activation – imaging, HeLa, hydroxyurea, phospho-Chk1 antibody, percent positive cells, primary screen (AID 1186). The settings on record: hydroxyurea-induced phospho-Chk1 immunofluorescence imaging, higher = more signal.
Assay [6] is described as follows: blockers of DNA damage checkpoint Chk1 activation – imaging, HeLa, hydroxyurea, phospho-Chk1 nuclear intensity, primary screen (AID 1187). The conditions noted are these: hydroxyurea-induced phospho-Chk1 immunofluorescence imaging, higher = more signal.

Values joined by “and” are separate entries in the source; they are usually repeats but may differ in a detail not shown here. Identical values can stand only once. Active and inactive are the calls of the source. Unless noted, no rule for the calls is given here.

Chain of Homeobox protein Hox-A13 (Mus musculus) (Q62424 whole entry, looked up): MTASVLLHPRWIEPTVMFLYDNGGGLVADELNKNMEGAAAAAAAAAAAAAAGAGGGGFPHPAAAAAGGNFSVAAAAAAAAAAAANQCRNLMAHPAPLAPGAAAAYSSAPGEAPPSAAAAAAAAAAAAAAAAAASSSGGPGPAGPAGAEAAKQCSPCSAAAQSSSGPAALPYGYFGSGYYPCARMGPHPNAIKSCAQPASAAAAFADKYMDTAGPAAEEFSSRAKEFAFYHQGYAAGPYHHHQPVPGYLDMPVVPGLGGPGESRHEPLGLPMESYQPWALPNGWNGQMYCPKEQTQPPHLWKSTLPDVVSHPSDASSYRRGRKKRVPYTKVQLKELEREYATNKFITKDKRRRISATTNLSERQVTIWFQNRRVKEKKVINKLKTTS

As for `C=CCN(CCCC)C(=O)C1N(c2ccc(CCO)cc2)C(=O)C2C(C(=O)O)C3C=CC21O3` (stereo not drawn), the composite z-score in assay [1] is -1.72 (inactive) and -1.1 (inactive); in assay [2], 0.261 and -0.728. In addition, the z-score in assay [3] is 0.224 and -1.45; in assay [4] it was -1.03 (inactive) and -0.448 (inactive); in assay [5] it was 0.147 (inactive) and -0.608 (inactive); in assay [6] it was -0.173 (inactive) and -0.502 (inactive).
With `CN1C(=O)C2CC=C([C@H]3Oc4ccccc4S(=O)(=O)N4CCC[C@@H]34)CC2C1=O` (stereo partly drawn), the composite z-score in assay [1] is -0.0989 (inactive) and 0.181 (inactive); in assay [2], -0.128 and -1.09. Further, the z-score is -0.292 and -0.542 in assay [3]; -2 (inactive) and -1.92 (inactive) in assay [4]; 0.0695 (inactive) and 0.549 (inactive) in assay [5]; -0.12 (inactive) and 0.575 (inactive) in assay [6].
On to `CCCCCN1CC=CC23O[C@@H]4C=CCCOC(=O)C4[C@H]2C(=O)N(C(C)CO)[C@@H]3C1=O` (stereo partly drawn), for which the composite z-score is 0.79 (inactive) and 0.201 (inactive) in assay [1]; 0.675 and 0.445 in assay [2]. Moreover, the z-score in assay [3] is -0.165 and -0.358; in assay [4], -5.44 (inactive) and -4.65 (inactive); in assay [5], -0.605 (inactive) and 0.667 (inactive); in assay [6], 0.0018 (inactive) and 0.28 (inactive).
With `CC(C)OC(=O)C=C1C[C@@H](c2ccccc2)O[C@@H](c2ccccc2)O1`, the composite z-score is -0.0817 (inactive) and 0.574 (inactive) in assay [1]; 0.686 and 0.831 in assay [2]. Moreover, the z-score in assay [3] is -0.129 and 0.276; in assay [4], -3.55 (inactive) and -3.56 (inactive); in assay [5], -0.502 (inactive) and -0.334 (inactive); in assay [6], -0.687 (inactive) and -0.132 (inactive).
Take `CC(CO)N1C(=O)[C@@H]2C3C(=O)OCCC=C[C@H]3OC23C=CCN(c2ccc(Cl)cc2)C(=O)[C@@H]13` (stereo partly drawn): the composite z-score in assay [1] was 0.291 (inactive) and 0.137 (inactive); in assay [2], -0.784 and 0.213. In addition, the z-score in assay [3] was -0.764 and -0.187; in assay [4] it was -3.34 (inactive) and -6.16 (inactive); in assay [5], 0.537 (inactive) and -0.0281 (inactive); in assay [6], 0.654 (inactive) and 0.0058 (inactive).
Consider `C=CCN(CCCCC)C(=O)C(c1cccs1)N(C(=O)/C=C\C(=O)O)c1c(Cl)cccc1CO` (stereo not drawn), for which the composite z-score was -0.527 (inactive) and 0.809 (inactive) in assay [1]; -1.88 and -0.229 in assay [2]. Also, the z-score was 0.114 and -0.445 in assay [3]; -0.0384 (inactive) and -1.57 (inactive) in assay [4]; 0.79 (inactive) and 0.313 (inactive) in assay [5]; 0.728 (inactive) and 0.468 (inactive) in assay [6].
As to `C=CCN(Cc1ccccc1)C(=O)C1N(CCCCCCO)C(=O)C2C(C(=O)O)C3C=CC21O3` (stereo not drawn), the composite z-score was -0.0934 (inactive) and -0.383 (inactive) in assay [1]; -0.673 and 0.372 in assay [2]. Besides, the z-score was 0.865 and 1.05 in assay [3]; -0.888 (inactive) and 0.0908 (inactive) in assay [4]; 0.909 (inactive) and 0.53 (inactive) in assay [5]; 0.798 (inactive) and 0.751 (inactive) in assay [6].
In the case of `CC(C)OC(=O)C=C1C[C@@H](c2cccc(C(F)(F)F)c2)O[C@@H](c2cccc(C(F)(F)F)c2)O1`, the composite z-score is 0.081 (inactive) and 0.769 (inactive) in assay [1]; 0.78 and 0.781 in assay [2]. Also, the z-score in assay [3] is 0.15 and -0.473; in assay [4], -2.72 (inactive) and -1.27 (inactive); in assay [5], -0.394 (inactive) and -0.391 (inactive); in assay [6], -0.854 (inactive) and -0.46 (inactive).
As for `C=C[C@H](C)[C@H](O)c1ccc(O)c2ccccc12`, the composite z-score in assay [1] was -0.389 (inactive) and -0.742 (inactive); in assay [2], -0.236 and 0.788. Moreover, the z-score was 0.138 and 0.719 in assay [3]; -3.07 (inactive) and -2.91 (inactive) in assay [4]; -1.1 (inactive) and -1.31 (inactive) in assay [5]; -0.114 (inactive) and -0.271 (inactive) in assay [6].
Turning to `C=CCN(CCCC)C(=O)C(c1cccs1)N(C(=O)/C=C\C(=O)O)c1ccc(CCO)cc1` (stereo not drawn), the composite z-score in assay [1] was 1.82 (inactive) and -0.761 (inactive); in assay [2] it was -0.319 and -1.84. Besides, the z-score is 0.28 and 0.445 in assay [3]; -1.28 (inactive) and -0.734 (inactive) in assay [4]; 0.655 (inactive) and -0.177 (inactive) in assay [5]; 1.04 (inactive) and 0.345 (inactive) in assay [6].
In the case of `C=CCN(Cc1ccccc1)C(=O)C(c1cccs1)N(C(=O)/C=C\C(=O)O)c1ccc(CCO)cc1` (stereo not drawn), the composite z-score was -0.37 (inactive) and 0.164 (inactive) in assay [1]; -0.468 and 0.61 in assay [2]. Also, the z-score in assay [3] was -0.0763 and 0.331; in assay [4], 0.603 (inactive) and 0.423 (inactive); in assay [5] it was 0.141 (inactive) and 0.581 (inactive); in assay [6] it was 0.404 (inactive) and 0.592 (inactive).
With `CC(CO)N1C(=O)[C@@H]2C3C(=O)OCCC=C[C@H]3OC23C=CCN(CCN2CCOCC2)C(=O)[C@@H]13` (stereo partly drawn), the composite z-score in assay [1] was -0.163 (inactive) and 0.286 (inactive); in assay [2], -0.0259 and 0.321. Moreover, the z-score in assay [3] is -0.195 and 0.513; in assay [4], -6.39 (inactive) and -7.63 (inactive); in assay [5], 0.079 (inactive) and 0.456 (inactive); in assay [6], -0.204 (inactive) and 0.371 (inactive).
With `C=CC[C@H](O)c1ccc(OCCO)cc1`, the composite z-score in assay [1] was 0.179 (inactive) and 0.125 (inactive); in assay [2] it was -1.28 and -0.655. Besides, the z-score in assay [3] was -0.597 and 1.72; in assay [4], -0.488 (inactive) and -0.803 (inactive); in assay [5], -0.23 (inactive) and 0.182 (inactive); in assay [6] it was 0.313 (inactive) and 0.469 (inactive).
